Assay results reported in PubChem BioAssay (Tox21).
Values without a mark were called inactive. Results filed as inconclusive are left out. Where a call stands in place of a potency, no number is given. Active and inactive are the calls of the source. Unless noted, the call rests on the fitted dose curve.

How the values were obtained:
[1] = Nuclear factor erythroid 2-related factor 2/antioxidant responsive element (Nrf2/ARE) small molecule agonists: qHTS cell viability counter screen in human keratinocytes (AID 1919968; active means well fitted curve in the direction sought with a large enough effect in the repeat runs; an effect the other way counts as inactive or inconclusive; further: nearly all actives have a fitted effect of over 55% in size; further: potency means the concentration at half of the fitted maximal effect)
Procedure, shortened: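 HaCaT ARE reporter line, 1,500 cells/well; 5 h settle, 37 C/5% CO2; cpd in DMSO pinned; 23 h exposure; CellTiter-Fluor, 1 h; fluorescence.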

[2] = Nuclear factor erythroid 2-related factor 2/antioxidant responsive element (Nrf2/ARE) small molecule agonists: luciferase reporter gene qHTS assay in human keratinocytes (AID 1919969); further: nearly all actives have a fitted effect of over 35% in size
[3] = target: Gonadotropin-releasing hormone receptor (Homo sapiens) (UniProt P30968); test: Human gonadotropin-releasing hormone receptor (GnRHR) small molecule agonists, calcium flux assay in GnRHR-HEK293 cells (AID 1920063); further: nearly all actives have a fitted effect of over 35% in size
Procedure, shortened: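 GnRHR-HEK293, 1500 cells/well, 18 h 37 C/5% CO2; Ca dye 1 h 37 C; cpd pinned (DMSO), agonist mode; kinetic FL 480/540, 3 min, 1 s reads; 15 conc, n=3.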

[4] = target: KiSS-1 receptor (Homo sapiens) (UniProt Q969F8); test: Human kisspeptin (KISS1R) small molecule agonists, calcium flux assay in KISS1R-HEK293 cells (AID 1920064; active means well fitted curve in the direction sought with a large enough effect in the repeat runs; an effect the other way counts as inactive or inconclusive)
Procedure, shortened: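 Stable human KISS1R HEK293 line; 18 h plating, 37 C/5% CO2; calcium dye 1 h 37 C; compound pin transfer; kinetic fluorescence Ex/Em 480/540, 3 min.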

[5] = G protein-coupled receptor (GPCR) small molecule agonists, calcium flux assay: HEK293 wild type cell line counter screen (AID 1920065)
Procedure, shortened: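 Kinetic fluorescence at Ex/Em 480/540, recorded every second over 3 min, served as the read-out after compound addition. Each compound was tested at 15 concentrations in triplicate on cells pre-loaded with calcium dye for 1 h.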

[6] = p53 small molecule agonists, cell-based qHTS assay with human liver microsomes (AID 1963577)
Procedure, shortened: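 p53RE-bla cells, 4,000/well, compound added after 5 h, with human liver microsomes 0.5 mg/mL and NADPH 0.5 mg/mL final; 16 h at 37 C, then LiveBLAzer 2 h RT, fluorescence.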

[7] = p53 small molecule agonists, cell-based qHTS assay with rat liver microsomes (AID 1963578)
Procedure, shortened: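 p53RE-bla cells, 4,000/well, pre-incubated 5 h, then given compounds plus rat liver microsomes (0.5 mg/mL final) and NADPH (0.5 mg/mL final). Incubation 16 h at 37 C; beta-lactamase reporter read by LiveBLAzer fluorescence after 2 h at room temperature.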

[8] = p53 small molecule agonists, cell-based qHTS assay with human liver microsomes: qHTS cell viability counter screen (AID 1963579); further: nearly all actives have a fitted effect of over 45% in size
Procedure, shortened: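 p53RE-bla cells, 4,000/well, dosed 5 hours after plating, with human liver microsomes (0.5 mg/mL final) plus NADPH (0.5 mg/mL final), 16 hours at 37 C. Viability read as CellTiter-Glo luminescence after 30 min at room temperature.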

[9] = p53 small molecule agonists, cell-based qHTS assay with rat liver microsomes: qHTS cell viability counter screen (AID 1963580); further: nearly all actives have a fitted effect of over 45% in size
Procedure, shortened: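 p53RE-bla HCT-116 cells (4,000/well) rested 5 h at 37 C, then given Tox21 compounds in DMSO with rat liver microsomes (0.5 mg/mL final) plus NADPH (0.5 mg/mL final) for 16 h at 37 C. Viability read by CellTiter-Glo luminescence after 30 min at room temperature.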

[10] = p53 small molecule agonists, cell-based qHTS assay (AID 1963582; active means well fitted activation curve with a large enough effect in the signal ratio in the repeat runs, not every such curve was filed as active; the % refers to the signal ratio)
Procedure, shortened: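 Reporter line: p53RE-bla. Pre-incubation 5 h, 37 C, 5% CO2; compound (DMSO, pin tool) 16 h, 37 C; B/G FRET substrate 2 h RT; fluorescence intensity read.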

[11] = target: 5-hydroxytryptamine receptor 2A (Homo sapiens) (UniProt P28223); test: 5-hydroxytryptamine receptor 2A (HTR2A) small molecule agonists, cell-based qHTS assay (AID 1963587); further: nearly all actives have a fitted effect of over 30% in size
Procedure, shortened: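 HTR2A-CHO cells, plated 18 h at 37 C/5% CO2, dye-loaded 1 h at 37 C; compounds in DMSO added by pin tool (agonist mode). Intracellular calcium flux read as kinetic fluorescence on FDSS over 2 min at 1 s intervals.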

[12] = target: Muscarinic acetylcholine receptor M1 (Homo sapiens) (UniProt P11229); test: Cholinergic receptor muscarinic 1 (CHRM1) small molecule antagonists, cell-based qHTS assay (AID 1963588); further: nearly all actives have a fitted effect of over 40% in size
Procedure, shortened: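 CHRM1-CHO calcium-flux assay, antagonist mode. Cells were seeded 18 h, dye-loaded 1 h at 37 C and given compound for 5 min at RT, then acetylcholine was added at 50nM. FDSS fluorescence was read 3 min; 15 concentrations, three runs.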

[13] = target: Muscarinic acetylcholine receptor M1 (Homo sapiens) (UniProt P11229); test: Cholinergic receptor muscarinic 1 (CHRM1) small molecule agonists, cell-based qHTS assay (AID 1963589); further: nearly all actives have a fitted effect of over 35% in size
Procedure, shortened: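 Human M1 in stable CHO line; 18 h plating, 1 h dye load 37 C; cpd added (agonist mode); Ca2+ fluorescence kinetic read, 1 s intervals; 15 conc, 3 runs.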

[14] = cAMP Responsive Elements (CRE) small molecule agonists, cell-based qHTS assay (AID 1963590)
Procedure, shortened: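 HEK 293T CRE-bla, 2,000 cells/well, 18 h preincubation 37 C/5% CO2; cpds (DMSO) pinned, 3 h; LiveBLAzer B/G FRET substrate, 2 h RT.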

[15] = cAMP Responsive Elements (CRE) small molecule antagonists, cell-based qHTS assay (AID 1963591; active means well fitted inhibition curve with a large enough effect in the signal ratio in the repeat runs, not every such curve was filed as active; the % refers to the signal ratio)
Procedure, shortened: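 Beta-lactamase reporter read by FRET substrate (LiveBLAzer B/G) after 2 h at room temperature. CRE-bla HEK293T cells had received compound plus 0.25 uM (final) NKH477 for 3 h at 37 °C.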

[16] = target: Beta-2 adrenergic receptor (Homo sapiens) (UniProt P07550); test: Adrenergic beta2 receptor (ADRB2) small molecule antagonists, cell-based qHTS assay (AID 1963592); further: series mostly up to about 92 µM; nearly all actives have a fitted effect of over 50% in size
Procedure, shortened: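 Cells (CHO, stable ADRB2 overexpression) incubated 18-20hr at 37C; compounds added from DMSO; agonist mix (1nM isoproterenol, 100uM IBMX, 25uM Ro-20-1724) added; 0.5hr RT; d2-cAMP and anti-cAMP-cryptate added; 1hr RT; 665/615 nm read.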

[17] = target: D(2) dopamine receptor (Homo sapiens) (UniProt P14416); test: Dopamine D2 receptor (DRD2) small molecule agonists, cell-based qHTS assay (AID 1963594); further: nearly all actives have a fitted effect of over 35% in size
Procedure, shortened: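 HEK293 cells stably expressing DRD2 were cultured 24 h at 37 C, then given Ro20-1724 (0.1 mM final) and compounds for 10 min at room temperature. NKH477 (200nM) was then added for 30 min. cAMP was read by HTRF.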

[18] = target: D(2) dopamine receptor (Homo sapiens) (UniProt P14416); test: Dopamine D2 receptor (DRD2) small molecule antagonists, cell-based qHTS assay (AID 1963595; active means well fitted inhibition curve with a large enough effect in the signal ratio in the repeat runs, with a control signal flat; the % refers to the signal ratio)
Procedure, shortened: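 Cells were plated and grown for 24 h at 37 °C. Ro20-1724 (0.1 mM final) went in first, then compound for 10 min. NKH477 (200 nM) with quinpirole (12 nM) followed for 30 min at RT, then HTRF detection reagents for 1 h.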

[19] = target: 5-hydroxytryptamine receptor 2A (Homo sapiens) (UniProt P28223); test: 5-hydroxytryptamine receptor 2A (HTR2A) small molecule antagonists, cell-based qHTS assay (AID 1963586); further: nearly all actives have a fitted effect of over 45% in size
Procedure, shortened: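 Antagonist-mode intracellular calcium assay: DOI (4 nM) added after 5 min compound pre-incubation at room temperature to dye-loaded HTR2A-CHO cells. Fluorescence followed for 3 min, sampled every second.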

[20] = p53 small molecule agonists, cell-based qHTS assay: qHTS cell viability counter screen (AID 1963581); further: nearly all actives have a fitted effect of over 45% in size
Procedure, shortened: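 HCT-116 p53RE-bla cells, 4,000/well, plated 5 h before compound pin transfer; 16 h at 37 C; bla substrate 2 h RT; then CellTiter-Glo, 30 min RT, luminescence.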

Chain of Muscarinic acetylcholine receptor M1 (Homo sapiens) (P11229 whole entry, looked up): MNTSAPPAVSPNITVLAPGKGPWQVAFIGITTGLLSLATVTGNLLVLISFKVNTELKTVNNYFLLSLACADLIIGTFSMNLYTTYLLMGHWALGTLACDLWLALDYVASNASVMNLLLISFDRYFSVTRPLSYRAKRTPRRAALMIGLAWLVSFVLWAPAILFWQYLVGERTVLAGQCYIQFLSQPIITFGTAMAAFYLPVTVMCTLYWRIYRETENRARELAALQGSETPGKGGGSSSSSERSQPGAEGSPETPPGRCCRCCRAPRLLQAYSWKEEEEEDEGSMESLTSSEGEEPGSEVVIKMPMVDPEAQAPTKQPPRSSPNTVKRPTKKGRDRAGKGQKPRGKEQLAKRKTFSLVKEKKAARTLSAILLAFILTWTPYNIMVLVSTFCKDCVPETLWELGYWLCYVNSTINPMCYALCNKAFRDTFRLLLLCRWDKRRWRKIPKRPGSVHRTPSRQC
Chain of 5-hydroxytryptamine receptor 2A (Homo sapiens) (P28223 whole entry, looked up): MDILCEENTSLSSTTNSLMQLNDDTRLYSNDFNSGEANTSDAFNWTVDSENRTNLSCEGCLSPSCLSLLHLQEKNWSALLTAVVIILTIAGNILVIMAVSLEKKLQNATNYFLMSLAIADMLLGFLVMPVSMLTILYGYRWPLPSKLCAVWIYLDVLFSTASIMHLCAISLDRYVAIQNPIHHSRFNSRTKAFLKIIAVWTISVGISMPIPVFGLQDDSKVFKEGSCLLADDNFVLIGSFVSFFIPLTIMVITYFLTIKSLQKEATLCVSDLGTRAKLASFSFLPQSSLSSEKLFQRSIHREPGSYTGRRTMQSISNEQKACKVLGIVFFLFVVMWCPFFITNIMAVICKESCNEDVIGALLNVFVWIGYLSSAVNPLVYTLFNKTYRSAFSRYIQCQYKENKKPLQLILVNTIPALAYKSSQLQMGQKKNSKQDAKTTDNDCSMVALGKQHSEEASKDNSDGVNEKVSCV
Chain of D(2) dopamine receptor (Homo sapiens) (P14416 whole entry, looked up): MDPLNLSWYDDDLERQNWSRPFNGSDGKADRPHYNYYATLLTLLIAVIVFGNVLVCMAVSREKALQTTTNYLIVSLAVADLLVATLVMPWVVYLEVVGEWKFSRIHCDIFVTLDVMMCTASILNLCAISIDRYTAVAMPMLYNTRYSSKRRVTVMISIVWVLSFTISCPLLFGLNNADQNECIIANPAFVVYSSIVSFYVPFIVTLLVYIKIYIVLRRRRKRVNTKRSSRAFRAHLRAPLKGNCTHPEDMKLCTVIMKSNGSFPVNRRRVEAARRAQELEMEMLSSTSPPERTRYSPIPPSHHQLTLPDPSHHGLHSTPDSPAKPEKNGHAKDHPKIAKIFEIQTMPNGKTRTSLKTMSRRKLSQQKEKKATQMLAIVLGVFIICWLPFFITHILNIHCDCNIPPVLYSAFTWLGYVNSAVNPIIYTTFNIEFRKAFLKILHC
Chain of KiSS-1 receptor (Homo sapiens) (Q969F8 whole entry, looked up): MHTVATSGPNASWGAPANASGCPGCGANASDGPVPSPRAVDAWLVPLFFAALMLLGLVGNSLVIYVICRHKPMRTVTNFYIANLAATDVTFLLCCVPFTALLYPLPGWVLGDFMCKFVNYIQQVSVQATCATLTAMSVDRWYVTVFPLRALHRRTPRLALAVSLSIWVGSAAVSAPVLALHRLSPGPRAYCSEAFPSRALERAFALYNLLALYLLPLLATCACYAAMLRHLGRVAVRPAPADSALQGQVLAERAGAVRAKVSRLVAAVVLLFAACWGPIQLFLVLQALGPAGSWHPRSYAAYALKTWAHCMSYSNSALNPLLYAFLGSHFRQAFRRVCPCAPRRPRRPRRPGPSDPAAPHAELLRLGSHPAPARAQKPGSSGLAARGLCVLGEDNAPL
Chain of Beta-2 adrenergic receptor (Homo sapiens) (P07550 whole entry, looked up): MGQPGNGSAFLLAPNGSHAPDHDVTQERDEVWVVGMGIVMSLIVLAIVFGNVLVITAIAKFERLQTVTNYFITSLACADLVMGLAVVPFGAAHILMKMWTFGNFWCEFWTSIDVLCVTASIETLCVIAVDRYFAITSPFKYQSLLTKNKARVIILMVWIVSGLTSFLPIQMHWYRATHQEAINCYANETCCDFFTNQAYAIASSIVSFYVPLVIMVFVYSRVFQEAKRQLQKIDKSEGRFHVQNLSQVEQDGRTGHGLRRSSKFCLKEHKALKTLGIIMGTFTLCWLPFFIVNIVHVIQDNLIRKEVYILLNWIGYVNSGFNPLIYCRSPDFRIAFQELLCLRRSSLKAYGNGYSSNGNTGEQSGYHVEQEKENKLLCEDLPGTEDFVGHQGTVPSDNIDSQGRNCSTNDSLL
Chain of Gonadotropin-releasing hormone receptor (Homo sapiens) (P30968 whole entry, looked up): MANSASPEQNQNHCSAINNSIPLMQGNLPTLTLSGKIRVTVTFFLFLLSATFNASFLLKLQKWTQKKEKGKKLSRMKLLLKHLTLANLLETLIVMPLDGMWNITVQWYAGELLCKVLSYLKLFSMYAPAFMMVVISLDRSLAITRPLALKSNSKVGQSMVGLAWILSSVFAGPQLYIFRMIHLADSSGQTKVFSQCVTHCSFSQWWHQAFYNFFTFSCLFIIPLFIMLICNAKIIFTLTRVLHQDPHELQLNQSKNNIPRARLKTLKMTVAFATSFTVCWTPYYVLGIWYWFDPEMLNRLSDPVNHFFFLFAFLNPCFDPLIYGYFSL

| SMILES | Potency [1] | Potency [2] | Potency [3] | Potency [4] | Potency [5] | Potency [6] | Potency [7] | Potency [8] | Potency [9] | Potency [10] | Potency [11] | Potency [12] | Potency [13] | Potency [14] | Potency [15] | Potency [16] | Potency [17] | Potency [18] | Potency [19] | Potency [20] |
| --- | --- | --- | --- | --- | --- | --- | --- | --- | --- | --- | --- | --- | --- | --- | --- | --- | --- | --- | --- | --- |
| C1CCNCC1 | inactive | inactive | inactive | inactive | inactive | inactive | inactive | inactive | inactive | inactive | inactive | inactive | inactive | inactive | inactive | inactive | inactive | inactive |  |  |
| CN=CNc1ccc(C)cc1C | inactive | inactive | inactive | inactive | inactive | inactive | inactive | inactive | inactive | inactive | inactive | inactive | inactive | inactive | inactive | inactive | inactive |  | inactive |  |
| C[N+](C)(C)CCCl | inactive | inactive | inactive | inactive | inactive | inactive | inactive | inactive | inactive | inactive | inactive | inactive |  | inactive |  | inactive | inactive | inactive | inactive |  |
| O=C(O)C(Br)CBr (stereo not drawn) | inactive | inactive | inactive | inactive | inactive | inactive | inactive | inactive | inactive | inactive | inactive | inactive | inactive | inactive |  | inactive | inactive | inactive | inactive |  |
| O=S1(=O)OCCO1 | inactive | inactive | inactive | inactive | inactive | inactive | inactive | inactive | inactive |  | inactive | inactive | inactive | inactive | inactive | inactive |  | inactive |  | inactive |
| CCCCCCCCCCCCCCCCCCn1cc[n+](C)c1 | 19.2 µM (active) | inactive | inactive | inactive | inactive | inactive | inactive | inactive | inactive |  | inactive |  | inactive |  |  | inactive | inactive | inactive |  | inactive |
